PubChem BioAssay
Results filed as inconclusive are left out. Activity calls are given as the source filed them.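 How the source made its calls, unless noted: active means viability at or below 30% in both replicate assays; inconclusive means viability at or below 30% in just one of the two assays; inactive means the rest.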

Columns and labels:
[1] = reducers of endogenous Her2 protein level, primary screen, SKBR3 breast tumor cells, AlphaScreen, ATP viability (AID 461;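 active means Her2 level under about 52% in both replicate screens, with viability over 70% of control, limit read from the data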;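 on Her2 level: lower value means less Her2 protein in the cells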;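 on viability: percent of carrier control wells set as 100% viability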); details: 18-24 h, measured here: SKBR3 viability, ATP luminescence, at 10 µM
[2] = biological target: Receptor tyrosine-protein kinase erbB-2 (Homo sapiens) (UniProt P04626); assay: as above; details: 18-24 h, at 10 µM, stronger effect = lower value
Receptor tyrosine-protein kinase erbB-2 (Homo sapiens), sequence (P04626 whole entry, looked up): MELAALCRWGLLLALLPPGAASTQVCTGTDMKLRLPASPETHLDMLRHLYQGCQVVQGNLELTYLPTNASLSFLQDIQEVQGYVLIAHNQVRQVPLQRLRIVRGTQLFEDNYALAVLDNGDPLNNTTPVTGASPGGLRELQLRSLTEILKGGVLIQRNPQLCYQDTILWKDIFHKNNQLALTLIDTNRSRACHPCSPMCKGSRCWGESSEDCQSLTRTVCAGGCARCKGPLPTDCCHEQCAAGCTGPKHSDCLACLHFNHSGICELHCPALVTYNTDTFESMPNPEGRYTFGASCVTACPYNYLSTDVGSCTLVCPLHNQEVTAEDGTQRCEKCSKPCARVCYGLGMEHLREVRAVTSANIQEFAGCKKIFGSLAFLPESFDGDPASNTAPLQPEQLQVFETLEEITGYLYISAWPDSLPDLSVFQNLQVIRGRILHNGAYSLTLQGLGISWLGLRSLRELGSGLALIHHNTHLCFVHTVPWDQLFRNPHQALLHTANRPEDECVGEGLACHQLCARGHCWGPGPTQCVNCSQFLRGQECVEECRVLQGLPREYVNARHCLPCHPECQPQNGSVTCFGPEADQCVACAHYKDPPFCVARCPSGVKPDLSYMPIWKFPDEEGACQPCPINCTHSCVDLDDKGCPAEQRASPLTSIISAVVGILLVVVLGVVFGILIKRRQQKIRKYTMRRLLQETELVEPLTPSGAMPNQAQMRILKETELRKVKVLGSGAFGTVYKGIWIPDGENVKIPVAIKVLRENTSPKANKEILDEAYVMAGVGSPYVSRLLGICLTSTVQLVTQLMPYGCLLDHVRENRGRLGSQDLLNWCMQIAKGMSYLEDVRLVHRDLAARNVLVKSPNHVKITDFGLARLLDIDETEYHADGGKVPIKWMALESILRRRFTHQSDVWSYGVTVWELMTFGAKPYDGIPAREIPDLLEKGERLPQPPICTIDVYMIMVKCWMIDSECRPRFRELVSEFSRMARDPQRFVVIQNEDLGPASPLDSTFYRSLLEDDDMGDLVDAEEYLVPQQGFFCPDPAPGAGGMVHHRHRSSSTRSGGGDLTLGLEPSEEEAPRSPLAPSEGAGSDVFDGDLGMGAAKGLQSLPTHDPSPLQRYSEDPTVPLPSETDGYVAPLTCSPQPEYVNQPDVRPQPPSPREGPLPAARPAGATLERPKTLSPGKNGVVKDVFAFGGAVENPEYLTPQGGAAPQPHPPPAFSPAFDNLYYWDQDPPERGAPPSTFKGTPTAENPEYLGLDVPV

[3] = SK-BR-3 cell growth inhibitors, pilot screen, 24 h, human (AID 572;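 active means viability at or below 10% of carrier control in both of two separate runs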;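 further: compound exposure lasted between 18 and 24 h rather than exactly 24 h; 100% = carrier-treated control wells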); details: SK-BR-3 viability, CellTiter-Glo luminescence, at 10 µM, stronger effect = lower value
[4] = HUVEC growth inhibition – cell-based, human, primary screen (AID 575); details: HUVEC proliferation, CellTiter-Glo luminescence, 72 h; at 10 µM; stronger effect = lower value;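 further: 100% = median of untreated cell wells with 0.1% DMSO on each plate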
[5] = growth inhibitors of H69AR lung tumor, primary screen, human, duplicate replicates (AID 580;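 active means viability at or under a set limit in both replicates, limit being median viability minus 3 SD, cut at about 48% in these data, passing the limit was not always enough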;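 further: 100% = mean luminescence of untreated wells and 0% = no signal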); details: H69AR lung tumor cells viability, ATP luminescence, 72 h; at 10 µM; stronger effect = lower value
[6] = reversal of MRP1-mediated doxorubicin resistance, pilot screen, H69AR cells, doxorubicin co-treatment (AID 601;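 active means viability loss from added drug above about 55%, and viability with drug at most 40%, in both replicates, limit read from the data, passing the limit was not always enough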); details: CellTiter-Glo, 72 h, at 10 µM; for differential viability (reversal): stronger effect = higher value
[7] = 384-well plate pilot, post-Golgi transport modulator project, inhibition of yeast transport mutant growth (AID 636; in the data active means inhibition above about 31%); details: absorbance 615 nm, about 18 h, stronger effect = higher value
[8] = growth suppression of yeast trafficking mutant, preliminary HTS, modulators of trafficking downstream of Golgi apparatus project, 1536-format plate, OD 615 nm (AID 637; in the data active means inhibition above about 30%); details: yeast transport mutant growth, absorbance 615 nm, 18 h; stronger effect = higher value
[9] = OD615 S. cerevisiae growth inhibition, permissive medium, pilot counter-assay, permissive growth control for S. cerevisiae lifespan shortening project (AID 705;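 active means growth inhibition above 25% in both replicates, a cutoff set 3 SD above the mean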); details: OD615, 24 h, at 10 µM, stronger effect = higher value
[10] = Restrictive medium S. cerevisiae growth inhibition, OD615, pilot screen of yeast lifespan reduction project, restrictive growth control (AID 706;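 active means growth inhibition above a set limit, 3 SD over mean compound inhibition, in both replicates, cut at about 43% in these data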;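 further: modified DeaD lifespan yeast strain shifted to restrictive glucose medium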); details: OD615, 48 h, at 10 µM, stronger effect = higher value
[11] = viability gain of MRP-1-high H69AR cells under doxorubicin, pilot screen, MRP-1 activator project, CellTiter-Glo, duplicate (AID 807;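 active means viability increase at or above a cutoff of the median across tested compounds plus 3 SD, cut at about 8.5% in these data, passing the limit was not always enough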;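 further: compound pretreatment 18-22 h then 72 h combined with doxorubicin; 0% = doxorubicin alone and 100% = vehicle without doxorubicin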); details: H69AR viability with doxorubicin, CellTiter-Glo luminescence; at 10 µM; stronger effect = higher value
[12] = growth suppression of beta-catenin knockout HCT116, pilot screen, human colon tumor cells (AID 823;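 active means cell viability at or below a set limit in both duplicate runs, the limit being the all-compound median minus 4 SD, cut at about 23% in these data, passing the limit was not always enough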;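 further: 0% = wells killed by 20 µM Hyamine and 100% = untreated DMSO cell wells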); details: CellTiter-Glo, 60 h, at 10 µM, stronger effect = lower value
[13] = growth suppression of PTEN-deleted HCT116, pilot screen, cell-based, HCT116 clonal line, CellTiter-Glo (AID 824;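 active means viability at or below 27.92% in each of two runs, the all-compound median minus 4 SD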;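 further: 0% = 20 µM Hyamine control and 100% = vehicle cell control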); details: 60 h, at 10 µM, stronger effect = lower value
[14] = inhibitors of the yeast RAM network, pilot screen, dse1pr::URA3 reporter, 5-FOA selection (AID 869;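 active means inhibition over a set limit, the all-compound mean plus 3 SD, in both replicate runs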;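 further: 0% = DMSO wells with no growth and 100% = 10 µM 1-NA-PP1 with full growth; RAM network block rescues cells from 5-FOA so hits raise OD615 growth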); details: S. cerevisiae dse1pr::URA3 5-FOA growth, OD615, 2 d; at 10 µM; stronger effect = higher value; strain carries analog-sensitive mutant Cbk1 kinase
[15] = RAM signaling pathway blockade in yeast – S. cerevisiae, Pdr1DBD-CYC8 efflux-inhibited sensitized strain, primary screen (AID 1298;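 active means RAM network inhibition above 8.4% in each of two replicates, 3 SD over the compound average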;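 further: 0% = DMSO untreated cells without growth and 100% = 10 µM 1-NA-PP1 full growth; higher means more yeast growth rescued from 5-FOA killing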); details: S. cerevisiae cbk1-as DSE1-URA3 strain, 5-FOA growth OD615, 2 d; at 50 µM; stronger effect = higher value
[16] = H69AR cells + 2 uM doxorubicin, measured here: viability with 2 uM doxorubicin, stronger effect = lower value
[17] = H69AR cells, compound alone cytotoxicity

O=C(Cn1cc2c(n1)CCCCC2)N1CCc2ccccc21
inactive: Her2 level [2] 95.5% | viability [3] 85.5% | viability [4] 67.6% | viability [5] 87.8% | differential viability (reversal) ([6]; H69AR cells + 2 uM doxorubicin) -3.99% | inhibition [7] -1.33% | inhibition [8] -7.87% | growth inhibition [9] -4.03% | growth inhibition [10] -4.38% | viability increase [11] -2.66% | viability [12] 66.4% | viability [13] 81% | inhibition [14] 2.15% | RAM network inhibition [15] 1.83%
91.8%: viability [6, 16]
85.5%: viability [1]
87.8%: viability [6, 17]

C=C(C)Cn1c(N2CC(C)CC(C)C2)nc2c1c(=O)[nH]c(=O)n2C (centres undefined)
83.2%: viability [6, 17]
84%: viability [1]
95.1%: viability [6, 16]
inactive: Her2 level [2] 86% | viability [3] 84% | viability [4] 96.2% | viability [5] 83.2% | differential viability (reversal) ([6]; H69AR cells + 2 uM doxorubicin) -11.8% | inhibition [7] -4.93% | inhibition [8] 1% | growth inhibition [9] -5.73% | growth inhibition [10] 0.695% | viability increase [11] -5.11% | viability [12] 78.3% | viability [13] 81.2% | inhibition [14] 1.05% | RAM network inhibition [15] 1.9%

CCOC(=O)CSc1nnc(Cn2c(=O)sc3ccccc32)n1C
inactive: Her2 level [2] 94% | viability [3] 96% | viability [4] 87% | viability [5] 96.7% | differential viability (reversal) ([6]; H69AR cells + 2 uM doxorubicin) 11.1% | inhibition [7] 3.33% | inhibition [8] -2.5% | growth inhibition [9] 1.56% | growth inhibition [10] 7.89% | viability increase [11] 1.76% | viability [12] 107% | viability [13] 106% | inhibition [14] 0.27% | RAM network inhibition [15] 3.51%
96.7%: viability [6, 17]
96%: viability [1]
85.5%: viability [6, 16]

CCOCCCNC(=O)Cn1ncc2c(=O)oc3ccccc3c21
95%: viability [1]
90.5%: viability [6, 17]
inactive: Her2 level [2] 98% | viability [3] 95% | viability [4] 81.5% | viability [5] 90.5% | differential viability (reversal) ([6]; H69AR cells + 2 uM doxorubicin) -3.42% | inhibition [7] 1.79% | inhibition [8] -2.83% | growth inhibition [9] 7.44% | growth inhibition [10] 15.2% | viability increase [11] -0.6% | viability [12] 101% | viability [13] 94.3% | inhibition [14] -0.73% | RAM network inhibition [15] 1.15%
93.9%: viability [6, 16]

Cc1c(C)c2ccc(OC3CCCCC3=O)cc2oc1=O (centres undefined)
85.8%: viability [6, 17]
100%: viability [1]
75.4%: viability [6, 16]
inactive: Her2 level [2] 112% | viability [3] 100% | viability [4] 82.6% | viability [5] 85.8% | differential viability (reversal) ([6]; H69AR cells + 2 uM doxorubicin) 10.4% | inhibition [7] -1.92% | inhibition [8] -2.67% | growth inhibition [9] -16.6% | growth inhibition [10] -7.25% | viability increase [11] 0.57% | viability [12] 104% | viability [13] 101% | inhibition [14] 0.48% | RAM network inhibition [15] 1.93%

COc1cc2c(cc1OC)C(c1ccc(C)o1)CC(=O)N2 (centres undefined)
inactive: Her2 level [2] 87.5% | viability [3] 81.5% | viability [4] 86.2% | viability [5] 89.4% | differential viability (reversal) ([6]; H69AR cells + 2 uM doxorubicin) 9.42% | inhibition [7] -0.13% | inhibition [8] 4.33% | growth inhibition [9] -3.98% | growth inhibition [10] 1.56% | viability increase [11] -4.72% | viability [12] 80% | viability [13] 78.2% | inhibition [14] 1.21% | RAM network inhibition [15] 0.73%
89.4%: viability [6, 17]
80%: viability [6, 16]
81.5%: viability [1]

Cc1occc1C(=O)N1CCN(c2ncccn2)CC1
87%: viability [1]
86.9%: viability [6, 16]
inactive: Her2 level [2] 118% | viability [3] 87% | viability [4] 99.6% | viability [5] 95.8% | differential viability (reversal) ([6]; H69AR cells + 2 uM doxorubicin) 8.91% | inhibition [7] 2.56% | inhibition [8] -5.83% | growth inhibition [9] -15.2% | growth inhibition [10] -1.04% | viability increase [11] -0.73% | viability [12] 101% | viability [13] 91.9% | inhibition [14] 1.98% | RAM network inhibition [15] 1.89%
95.8%: viability [6, 17]

COc1ccc(-c2noc(COc3ccc(Cl)c(C)c3)n2)cc1
91%: viability [1]
inactive: Her2 level [2] 115% | viability [3] 91% | viability [4] 99.6% | viability [5] 88.4% | differential viability (reversal) ([6]; H69AR cells + 2 uM doxorubicin) 4.7% | inhibition [7] -5.07% | inhibition [8] -7.38% | growth inhibition [9] -7.56% | growth inhibition [10] -29% | viability increase [11] 0.12% | viability [12] 101% | viability [13] 91.5% | RAM network inhibition [15] 8.54%
88.4%: viability [6, 17]
83.7%: viability [6, 16]
active: inhibition [14] 6.36%

CC(CCC(=O)Nc1nncs1)C(=O)O (centres undefined)
124%: viability [1]
inactive: Her2 level [2] 110% | viability [3] 124% | viability [4] 101% | viability [5] 85.9% | differential viability (reversal) ([6]; H69AR cells + 2 uM doxorubicin) -0.74% | inhibition [7] -3.2% | inhibition [8] 8.33% | growth inhibition [9] -8.12% | growth inhibition [10] -5.29% | viability increase [11] 0.04% | viability [12] 108% | viability [13] 95.9% | inhibition [14] 0.135% | RAM network inhibition [15] -0.05%
85.9%: viability [6, 17]
86.6%: viability [6, 16]

CC1=C(C)CC2C(=O)N(c3cccc4ccccc34)C(=O)C2C1 (centres undefined)
85.7%: viability [6, 17]
83.2%: viability [6, 16]
active: growth inhibition [9] 75.2% | growth inhibition [10] 67.6%
104%: viability [1]
inactive: Her2 level [2] 114% | viability [3] 104% | viability [4] 80.1% | viability [5] 85.7% | differential viability (reversal) ([6]; H69AR cells + 2 uM doxorubicin) 2.52% | inhibition [7] -6.53% | inhibition [8] -11.3% | viability increase [11] -0.78% | viability [12] 100% | viability [13] 96.5% | inhibition [14] 0.295% | RAM network inhibition [15] 2.23%

COc1ccc(S(=O)(=O)NCc2ccc3c(c2)OCO3)cc1C(=O)O
90.1%: viability [6, 17]
inactive: Her2 level [2] 84.5% | viability [3] 96.5% | viability [4] 109% | viability [5] 90.1% | differential viability (reversal) ([6]; H69AR cells + 2 uM doxorubicin) -3.31% | inhibition [7] -4.36% | inhibition [8] -0.33% | growth inhibition [9] -4.53% | growth inhibition [10] -6.08% | viability increase [11] -0.34% | viability [12] 96.9% | viability [13] 95.4% | inhibition [14] 1.89% | RAM network inhibition [15] 5.84%
96.5%: viability [1]
93.4%: viability [6, 16]

CCC(Oc1ccccc1)C(=O)Nc1ccccc1OC (centres undefined)
86%: viability [1]
inactive: Her2 level [2] 72.5% | viability [3] 86% | viability [4] 99.4% | viability [5] 97.4% | differential viability (reversal) ([6]; H69AR cells + 2 uM doxorubicin) 12.6% | inhibition [7] -6.35% | inhibition [8] 3.61% | growth inhibition [9] -1.92% | growth inhibition [10] 8.91% | viability increase [11] -3.52% | viability [12] 90% | viability [13] 87% | inhibition [14] 1.94% | RAM network inhibition [15] 5.73%
97.4%: viability [6, 17]
84.8%: viability [6, 16]
